Only some compounds are listed: those with a hit (about 19% of all), similar ones and a draw of the others.
ELG1 repair inh = qHTS screen for small molecules that inhibit ELG1-dependent DNA repair in human embryonic kidney (HEK293T) cells expressing luciferase-tagged ELG1. AID 504467, 2011. HEK293T ELG1-luciferase reporter, luminescence, 16 h; DNA damage induced by 5-fluorouridine. 330,000 tested, 2.3% active. Potency, µM (series often up to 46.1 µM), without a hit: top-dose activity change, negative = inhibition, actives largely listed as inhibitors; further: potency means the concentration at half of the fitted maximal effect; nearly all actives have a fitted effect of over 55% in size
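5-Fluorouridine DNA damage + compound/DMSO, 2,000 cells/well, 16 h, 37 °C/5% CO2. ONE-Glo, 30 min RT, luminescence. Readout = decrease in reporter signal.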
HT1080 IDH1KD tx = qHTS for induction of synthetic lethality in tumor cells producing 2HG: qHTS for the HT-1080-IDH1KD cell line. HT-1080 IDH1 knockdown viability, ATP luminescence, 48 h. Potency, µM (top dose mostly 46.1 µM), without a hit: top-dose activity, negative = toxicity, hits mostly cytotoxic. 360,000 tested, 2% active;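 further: potency means the concentration at half of the fitted maximal effect; 0% = DMSO wells and -100% = cell-free medium wells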
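Luminescent ATP read-out (CellTiter-Glo, 10 min at room temperature) after 48 h compound exposure at 37 °C gave viability of IDH1-knockdown HT-1080 cells. Activity was normalised to DMSO and cell-free wells, then fitted as concentration-response curves.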
HT1080NT lethal = qHTS for induction of synthetic lethality in tumor cells producing 2HG: qHTS for the HT-1080-NT fibrosarcoma cell line; HT-1080-NT fibrosarcoma viability, CellTiter-Glo ATP luminescence, 48 h; Potency, µM (titrated, usually from 46.1 µM), inactives show at the highest dose activity, negative = less viability, actives largely listed as cytotoxic; 360,000 tested, 1.6% active; AID 686970, 2013;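 further: NT is the 2HG producing partner of a matched IDH1 knockdown line; potency means the concentration at half of the fitted maximal effect; 0% = DMSO-treated cells and -100% = media-only wells without cells; nearly all actives have a fitted effect of over 55% in size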
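HT-1080-NT; 750 cells/well; 5% FBS RPMI; 48 h compound, 37 degrees C; CellTiter-Glo luminescence; curve fitting and curve-class assignment.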
IL1B secr inh = qHTS for Inhibitors of Inflammasome Signaling: IL-1-beta AlphaLISA Primary Screen; AID 743279, 2014; activity change, % at 57.5 µM; THP-1 LPS/ATP IL-1B secretion, AlphaLISA, 16 h; stronger effect = lower value; 360,000 tested, 4.7% active; in the data active means activity change below about -50%; inconclusive means mostly about -30% to -49%
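THP-1 cells pretreated 1 hr with compounds (up to 57.5 uM final), then stimulated with LPS (250 ng/mL final) plus ATP (1.25 mM final); secreted IL-1B measured by AlphaLISA after 16 hr, decreased signal indicating inhibition.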
TDP1 cell noCPT = qHTS for Inhibitors of human tyrosyl-DNA phosphodiesterase 1 (TDP1): qHTS in cells in absence of CPT. 420,000 tested, 15% active. AID 686978, 2013. Potency, µM (highest dose often 46.2 µM), without a hit: at the highest dose activity change, negative = growth inhibition, hits mostly inhibitors. DT40 Tdp1-/- hTDP1 cells, no CPT, ATP luminescence, 48 h; further: potency means the concentration at half of the fitted maximal effect; nearly all actives have a fitted effect of over 55% in size
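Chicken DT40 Tdp1-/- cells stably complemented with human TDP1 were seeded at 400 cells/well with DMSO in place of 20 nM camptothecin. After compound pinning, cells grew at least 48 hr at 37 °C; viability read by CellTiter-Glo luminescence.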
DT40 TDP1 CPT = qHTS for Inhibitors of human tyrosyl-DNA phosphodiesterase 1 (TDP1): qHTS in cells in presence of CPT; 420,000 tested, 12% active; AID 686979, 2013; chicken DT40 Tdp1-/-;hTDP1 cells + 20 nM CPT, ATP luminescence, 48 h; Potency, µM (titrated, usually from 46.2 µM), without a hit: at the top dose activity change, negative = growth inhibition, usual class: inhibitors; further: potency means the concentration at half of the fitted maximal effect; nearly all actives have a fitted effect of over 55% in size
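Chicken DT40 Tdp1-/- cells stably complemented with human TDP1 were seeded at 400 cells/well in medium containing 20 nM camptothecin, exposed to pin-transferred compounds, and grown at 37 °C for at least 48 hr. Viability was read as ATP luminescence.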
ELG1 FLuc counter = qHTS screen for small molecules that inhibit ELG1-dependent DNA repair: Hit Confirmation in Cell-Based Luciferin Assay. shares compounds with ELG1 repair inh. cell-free firefly luciferase luminescence counter-screen, ViewLux. Potency, µM (highest dose often 46.1 µM), inactives show at the highest dose activity change, negative = inhibition, actives largely listed as inhibitors. 350 tested, 3% active. AID 624247, 2012; further: potency means the concentration at half of the fitted maximal effect
ELG1-Luc inh = HTS assay for small molecules that inhibit ELG1-dependent DNA repair in human embryonic kidney (HEK293T) cells expressing luciferase-tagged ELG1: Hit Confirmation; Potency, µM (doses to about 46.1 µM), inactives show at the top dose activity change, negative = inhibition, usual class: inhibitors; AID 624248, 2012; HEK293T ELG1-luciferase levels, luminescence; cells co-treated with 5-fluorouridine; shares compounds with ELG1 repair inh; 670 tested, 68% active; further: potency means the concentration at half of the fitted maximal effect; nearly all actives have a fitted effect of over 55% in size
ELG1-Luc MMS = confirmation of human ELG1 repair inhibitors, MMS stimulated. HEK293T luciferase-tagged ELG1 level, MMS stimulated. shares compounds with ELG1 repair inh. 670 tested, 53% active. Potency, µM (titrated, usually from 46.1 µM), for inactives: top-dose activity change, negative = inhibition, actives largely listed as inhibitors; further: potency means the concentration at half of the fitted maximal effect; nearly all actives have a fitted effect of over 60% in size
ELG1 5FU viab = qHTS screen for small molecules that inhibit ELG1-dependent DNA repair: Hit Confirmation with 5FU Viability. shares compounds with ELG1 repair inh. 670 tested, under 10 active. cell viability with 5-FU, ELG1-dependent repair. AID 624250, 2012. Potency, µM (titrated, usually from 46.1 µM), for inactives: top-dose activity change, negative = viability loss, actives largely listed as cytotoxic;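 further: ELG1-luc HEK293T cells cotreated with 5-fluorouridine at 10 µM final; potency means the concentration at half of the fitted maximal effect; viability measured 16 h after compound addition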
ELG1 MMS viab = qHTS screen for small molecules that inhibit ELG1-dependent DNA repair: Hit Confirmation with MMS Viability | Potency, µM (top dose mostly 46.1 µM), without a hit: at the top dose activity change, negative = viability loss, usual class: cytotoxic | 670 tested, 33% active | shares compounds with ELG1 repair inh | Cell viability with MMS, ELG1-dependent DNA repair;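 further: ELG1-luc HEK293T cells co-treated with 10 µM MMS; potency means the concentration at half of the fitted maximal effect; viability read 16 h after compound addition; nearly all actives have a fitted effect of over 60% in size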
Cell viab unstim = qHTS screen for small molecules that inhibit ELG1-dependent DNA repair: Hit Confirmation with Unstimulated Viability Assay | shares compounds with ELG1 repair inh | cell viability counter-screen, unstimulated, luminescence | Potency, µM (top dose mostly 45.9 µM), without a hit: at the top dose activity change, negative = loss of viability, hits mostly cytotoxic | 900 tested, 8% active;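 further: potency means the concentration at half of the fitted maximal effect; compound exposure lasted 16 hours before reading; nearly all actives have a fitted effect of over 55% in size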
FLuc biochem = qHTS screen for small molecules that inhibit ELG1-dependent DNA repair: Hit Confirmation in Biochemical Luciferin Assay; shares compounds with ELG1 repair inh; purified firefly luciferase, luminescence counter-screen; Potency, µM (highest dose often 57.5 µM), for the others: at the top dose activity, negative = inhibition, actives largely listed as inhibitors; 350 tested, 10% active; AID 624253, 2012; further: potency means the concentration at half of the fitted maximal effect
* hit, by the source's call; i = inactive; ? = inconclusive; . = no result given; [ ] = remark or other dose. Unless noted, the call rests on the fitted dose curve; in most records, active means well fitted curve in the direction sought with a large enough effect; inconclusive means small, poorly fitted or top-dose-only effect, or another doubt; inactive means no such curve, though single readings can be large; an effect the other way counts as inactive or inconclusive. Unless noted, on the % scale 0 is the no-effect control and ±100 the full control effect.

SMILES | ELG1 repair inh | HT1080 IDH1KD tx | HT1080NT lethal | IL1B secr inh | TDP1 cell noCPT | DT40 TDP1 CPT | ELG1-Luc inh | ELG1-Luc MMS | ELG1 5FU viab | ELG1 MMS viab | Cell viab unstim | others
Cc1ccc(C)c(N2CCN(C(=O)CCc3nc(-c4cccc(Cl)c4)no3)CC2)c1 | ? | 10% | 5% | -3 | -20% | ? | . | . | . | . | -7%
COc1ccc(/C=C/c2ccc3ccccc3n2)c(OC)c1 | . | . | . | . | 11µM* | 16µM* | . | . | . | . | -25% | ELG1 FLuc counter=-9%;FLuc biochem=?
O=C(CSCC(=O)N1CCN(c2ccccc2)CC1)Nc1nc(-c2ccc(Cl)s2)cs1 | ? | -3% | -1% | -26 | ? | ? | . | . | . | . | ? | ELG1 FLuc counter=17%;FLuc biochem=-3%
ICC[n+]1csc2ccccc21 | . | . | . | . | ? | ? | . | . | . | . | -1%
Cc1ccccc1C(=O)N(C)c1ccccc1C(=O)NCc1ccccc1 | -9% | 3% | 12% | -2 | -20% | 5% | . | . | . | . | .
C[C@@H]1CC2[C@@H]3CCC4=CC(=O)C=C[C@]4(C)[C@@]3(F)[C@@H](O)C[C@]2(C)[C@@]1(O)C(=O)NCCCCCCOC[C@H]1O[C@@H](n2cnc3cc(Cl)c(Cl)cc32)[C@@H]2OC(C)(C)O[C@@H]21 (stereo not given in full) | . | . | . | . | . | . | . | . | . | . | -22%[92.2 µM] | ELG1 FLuc counter=21%[92.2 µM];FLuc biochem=-6%[115 µM]
C[C@H](CO)N1C[C@H](C)[C@@H](CN(C)C(=O)Nc2ccc(C(F)(F)F)cc2)Oc2c(NC(=O)CCC(F)(F)F)cccc2C1=O | 1.8µM* | -7% | -14% | -66* | ? | ? | 3.5µM* | 22% | ? | 9% | -8%
COP(=O)(OC)OC(C(=O)c1ccccc1)c1ccc(Cl)cc1 (stereo not given) | . | -2% | -2% | -14 | -11% | -7% | . | . | . | . | .
Cc1nn(-c2ccccc2)c2c1C(O)n1c(nc3ccccc31)S2 (stereo not given) | 2.6µM* | 0% | 5% | -86* | 16µM* | 15µM* | 16µM* | 11µM* | ? | 25µM* | ?
CC(=O)N(C)c1ccc(/C=C2\C=Cc3ccccc32)cc1 | . | . | . | . | 7.1µM* | 6.3µM* | . | . | . | . | ? | ELG1 FLuc counter=71%;FLuc biochem=0.23µM*
Cn1cccc1C(=O)OCC(=O)c1c[nH]c2ccccc12 | ? | 17% | 10% | -24 | 2% | 0% | . | . | . | . | -13%
COc1ccc(/C=C2\Oc3ccccc3C2=O)cc1 | ? | -2% | 10% | -6 | 18µM* | ? | . | . | . | . | -11%
O=S(=O)(c1ccc2c(c1)OCCO2)N1CCN(c2ncnc3sccc23)CC1 | 4.6µM* | ? | -24% | -25 | 2.3µM* | 5.2µM* | 13µM* | 2µM* | ? | 1.8µM* | ?
Cc1cc(NC(=O)Cc2ccccc2)c2ccccc2n1 | ? | -11% | ? | -22 | 2.6µM* | 5.2µM* | ? | 2µM* | 1% | 2.5µM* | ?
Cc1cc(C)c2ccc(/C=N/O)nc2c1O | 6% | ? | -7% | 9 | -29% | -21% | . | . | . | . | .
Cn1cc(CN2CCCC(C(=O)c3nccn3C)C2)c(-c2cccc(Cl)c2)n1 (stereo not given) | -4% | 0% | -2% | 5 | ? | 22% | . | . | . | . | .
COc1cc(C(=O)NC(=S)Nc2ccccc2N2CCCC2)cc(OC)c1OC | 2.6µM* | ? | ? | -9 | 21µM* | ? | 4µM* | -19% | ? | 10% | ?

Compound activity (PubChem BioAssay)
